The values below come from ChEMBL document CHEMBL4513216, “Probing the Open Global Health Chemical Diversity Library for Multistage-Active Starting Points for Next-Generation Antimalarials” (ACS Infect Dis, 2020).

The campaign covered roughly 69,000 compounds. About 8,600 (12%) showed an effect of 50% or more. The sample holds strong results, similar compounds and a random draw of the others, so the mix is not that of the screen.

In this experiment the test system is Plasmodium berghei. In words: Screen against P. berghei liver stage (PbLuc), transformed with Luciferase, at 10uM. The experiment is classed as functional, HepG2. The conditions noted are these: tested at 10 uM.
Regarding `COC[C@@H]1CCC[C@]12CN(Cc1cccc(C)n1)CCO2`, the INHIBITION is reported as -11.8%.

In the case of `CC(C)N(C)Cc1nnc2n1CCCN(c1ncccn1)C2`, the INHIBITION is recorded as 29.5%. Next, `Cc1nc(C)n(CC2CCCN(c3ccnc(-c4ccccc4)n3)C2)n1` (stereo not given): 26.6%. As for `CCN(Cc1ccc(N(C)C)cc1)S(=O)(=O)c1cc(Br)ccc1OC`, the INHIBITION was 7.65%. For `COC(=O)CNC(=O)N1CCN(c2nc3ccccc3n2C)CC1` the value was 10.7%. As to `CN(CCCc1cnn(C)c1)Cc1cc2n(n1)CCNC2`, the INHIBITION was found to be 52.6%. Consider `Cc1ccc2nc(C)cc(NCCNS(=O)(=O)c3cccnc3)c2c1`, for which the INHIBITION worked out at 39.7%. Next, `COCCN1C(=O)[C@@H]2CC[C@H]1CN(Cc1nnc(C3CC3)o1)C2`: 16.2%. Next, `O=C(NC[C@H]1C[C@@H]2CN(C(=O)c3ccco3)C[C@@H]2O1)c1ccsc1`: 18.6%; `O=C(NCCn1nc(C2CCNC2)c2cccnc21)c1ccccn1` (stereo not given): 3.91%; `c1cncc(CN2CC(Cc3nccc4cc[nH]c34)C2)c1`: 19.3%.

On to `CCN1CCC2(CN(C(=O)N(C)C)CC23CCN(CC2CC2)CC3)C1=O` (stereo not given), for which the INHIBITION is -38.1%.

For `Cn1cc(-c2nc(CN3CCCCC3Cn3cncn3)cs2)cn1` (stereo not given), the INHIBITION was -91.6%. For `O=C(Cn1cc(C(=O)O)cn1)Nc1c(Cl)cccc1Cl` the value was 22.6%; for `CN(CC(=O)N1CCCC1)C(=O)Cc1csc(-c2ncccn2)n1`, 30.057%; for `Cc1occc(=O)c1OCC(=O)N1CCN(c2cccc(Cl)c2)CC1`, -5.77%. As for `CNc1ccc(CC2CCCN(C(=O)c3c(C)noc3C)C2)nn1` (stereo not given), the INHIBITION is 21.9%. For `COc1cccc(CN(C)C(=O)CN2CC(n3nc(C)cc3C)C2)c1` the value was 53.7%. For `CCC[C@H]1CN(c2cncc(C(=O)N(C)C)n2)C[C@@H]1N(C)C`, the INHIBITION amounted to 33.7%.

Take `Cc1ccccc1C(=O)NC[C@@H]1CCN(C(=O)CN2CCCC2)C[C@H]1O`: the INHIBITION was 44.3%. With `CC(C)C1CCN(C(=O)NCC(=O)N(C)CC(F)(F)F)CC1`, the INHIBITION is 34.2%. Regarding `CC(C)c1nsc(N2CCCOCC2)n1`, the INHIBITION came out at 61.6%. Next, `Cc1nc(C2CCN(C(C)C)CC2)sc1Br`: 30.4%. Next, `COc1ccc(C[C@H]2CN(c3cc(OC)ncn3)CC[C@@H]2OC)cc1`: 55.5%; `Clc1ccccc1C1(c2ccnc(-c3ncccn3)n2)CCNCC1`: 33.5%. Next, `O=C(NS(=O)(=O)c1ccccc1)c1ccccc1F`: 14.8%; `CC(C)(C)c1cnc(CN2CCC(CO)CC2)o1`: 39.7%; `CCOc1cc(CN(C)CC(C)(C)O)ccc1OC(F)F`: -2.13%.

Regarding `CNC(=O)N1C[C@@H]2C[C@H](C(=O)NCc3cccnc3)[C@H](C1)O2`, the INHIBITION is on record as 7.65%. For `Cc1nc2c(cc1C(=O)O)CCN(CC1CC1)CC2` the value was 74.9%; for `CNC(=O)CS(=O)(=O)Cc1cc(Cl)c2c(c1)OCCO2`, 21.5%. In the case of `Cc1cc(NC(=O)CN2CCc3c(nc(C(C)C)n3C)C2)on1`, the INHIBITION is -21.2%. Regarding `CC(C(=O)N1CCC(Nc2cccnn2)CC1)n1cccn1` (stereo not given), the INHIBITION was determined as 45.7%. Next, `Cc1cnn(CC2CN(Cc3nc4cccnc4[nH]3)CCO2)c1` (stereo not given): 45.1%. Next, `CCc1nc2c(N3CCCC(c4nccn4CCOC)C3)ncnc2o1` (stereo not given): 29.1%; `CCc1cccc2c(CC(=O)N(C)CCN(C)C)c(C)[nH]c12`: 47.9%. For `Cc1ccc(F)c(NCc2ccc(C(=O)N(C)C)[nH]2)c1` the value was -17.9%; for `O=C(NCc1cccnc1-n1cncn1)C1CC2(CCNCC2)CN1` (stereo not given), 20.2%. On to `Cc1nc(-n2nc(-c3cccs3)cc2N)[nH]c(=O)c1C`, for which the INHIBITION was found to be 50.9%. For `CCC1c2cccn2CCN1C(=O)c1ccno1` (stereo not given) the value was -48.4%; for `NS(=O)(=O)c1cccnc1Nc1cccc(Cl)c1Cl`, 27.4%. `CC(C)Oc1cccc(CN(C)C(=O)Cc2ccon2)c1`: the INHIBITION is recorded as -24.6%. Take `c1cncc(CN2CCc3c(CNc4nccs4)n[nH]c3C2)c1`: the INHIBITION came to 33%. On to `Cc1nnc([C@H]2C[C@@H]3CCN(Cc4ccc(C)o4)C[C@H]3O2)[nH]1`, for which the INHIBITION was 31.7%. Next, `Cc1cnn(CCNCc2ccccc2C#N)c1`: 51%; `CCCNC(=O)Cn1c(-n2nc(C)cc2C)nc(CCC)cc1=O`: 54.2%; `Cc1ccc(C(C)NC(=O)N2CCNC(=O)CC2)cc1F` (stereo not given): 42.3%. Next, `CN(C)c1ncc(-c2cccc(F)c2)c(C2CNCCO2)n1` (stereo not given): 8.72%. Turning to `COCC1CN(C(=O)CC2Cc3ccccc3C2)Cc2c1cnn2C` (stereo not given), the INHIBITION is on record as 59%. Take `CCNc1ncc(C(=O)N(C)CCc2nc3cc(Cl)ccc3[nH]2)cn1`: the INHIBITION was found to be 41.5%. Consider `Cn1nc2c(cc1=O)CN(Cc1nc3ccccc3c(=O)[nH]1)CC2`, for which the INHIBITION is 9.04%. For `O=C(CC1Cn2ncnc2NC1=O)Nc1ccc(F)c(F)c1` (stereo not given) the value was 26.7%. Next, `CN(Cc1ccc2c(c1)OCCO2)Cc1nc2c(cnn2C)c(=O)[nH]1`: 59.4%; `COC(=O)c1ccccc1S(=O)(=O)NC(=O)c1cccc2c1OCCO2`: -7.36%. For `O=C(O)CCc1cccc(C2CCCN2Cc2cccc(Cl)c2)n1` (stereo not given) the value was 19.6%.

As to `Cn1cnc2c1C(COCC1CC1)CN(C(=O)Cc1ccsc1)C2` (stereo not given), the INHIBITION turned out to be 11.1%. For `Cc1c(CN2CCCC(C(=O)c3ccc(C(C)(C)C)cc3)C2)cnn1C` (stereo not given), the INHIBITION was 89.4%. For `Cc1nnc(CN(C)C2CCCN(Cc3noc(C4CC4)n3)C2)o1` (stereo not given) the value was 27.8%; for `CC(=O)N1CCC(c2cc(C(F)(F)F)nc3nccn23)CC1`, 61.9%; for `COCCCN1CCCC(c2nccn2CC2CCC2)C1` (stereo not given), 42.8%.

On to `Cc1ccc(-c2[nH][nH]c(=O)c2CCN)cc1`, for which the INHIBITION came to 44.9%.

`CN(Cc1ccco1)Cc1cncc2c1CCN(S(C)(=O)=O)C2`: the INHIBITION is given as 40.1%. Next, `CCCNc1ccc(C(=O)NCCc2ccc(Cl)cc2)cn1`: -71.5%; `OC1(CNC2CCN(c3ccccn3)CC2)CCc2ccccc21` (stereo not given): 7.31%; `Cc1ccc(C(=O)N(CCC#N)Cc2ccccn2)cc1C`: 5.48%. For the molecule `O=C(c1ccccc1O)N1CCN(C(=O)C2CCC2)CC1`, the INHIBITION amounted to -14.3%.

Take `Clc1cccnc1OC1CCNCC1`: the INHIBITION came to 28.6%. For `Cc1nn(C)cc1-c1cc(C(=O)N2CCc3ncc(Cl)cc3C2)no1` the value was 38.65%; for `Cc1nc(C)n(CC2CCCN(CCOc3cccc(F)c3)C2)n1` (stereo not given), 48.4%. Next, `Cc1cncnc1C1CCN(CC(N)=O)CC1`: -16.9%. Next, `CC[C@@H]1N(Cc2ccc(C)s2)CCC[C@]12CCC(=O)N2C`: -24.5%; `O=C(NCc1ccccn1)[C@@H]1CCO[C@@H]2CCN(Cc3ccoc3)C[C@H]21`: 54.6%; `CCCN1CCC(N2CCC(Cn3cc(CC(C)O)nn3)CC2)CC1` (stereo not given): 25.3%.

As for `COc1cccc(CN2CCC(c3nnc(-c4cnc(C)cn4)o3)C2)c1` (stereo not given), the INHIBITION is recorded as 29.3%. On to `Cc1nn(C)c(C)c1C1COCCN1c1ncnc2sccc12` (stereo not given), for which the INHIBITION worked out at -7.11%. `CCS(=O)(=O)N1CCCC2(CCCN2Cc2cccc(F)c2)C1` (stereo not given): the INHIBITION was found to be -22.1%. For `CC(OCC1CC1)C(=O)NCCC(=O)Nc1ccccn1` (stereo not given) the value was 1.74%; for `CN(C)[C@@H]1CN(Cc2ccco2)C[C@@H]2CCCO[C@@H]21`, -2.27%; for `N#Cc1c(Cl)nsc1NCc1cccnc1OCC(F)(F)F`, 88.5%. For `COc1c(C2CCCN2C(=O)c2cnccn2)c(C)nn1C` (stereo not given), the INHIBITION turned out to be 5.7%.

On to `CCc1cnc(NCC(C)Oc2cccnc2)nc1` (stereo not given), for which the INHIBITION was -5.19%. `CN1C[C@@H]2CN(C(=O)NCc3ccccc3)CCC[C@]2(C(=O)O)C1`: the INHIBITION is recorded as 5.63%. With `CCO[C@H]1C[C@@H](O)C12CCN(C(=O)CC(F)(F)F)CC2`, the INHIBITION is 90.2%. With `Cc1n[nH]c(C)c1Sc1ccccc1NC(=O)N1CCOCC(O)C1` (stereo not given), the INHIBITION is 25.4%. For the molecule `O=C([C@@H]1COC[C@H]2CN(C3CCOCC3)C[C@H]21)N1CCCCO1`, the INHIBITION was determined as -3.1%. For the molecule `COc1cccc(CN(C)C(=O)CCC(=O)c2ccccc2)c1OC`, the INHIBITION was -16.9%.

Turning to `Cc1cc(C2CCCN(CCc3ccc4c(c3)CCO4)C2)n[nH]1` (stereo not given), the INHIBITION came to 90.2%. Next, `CCc1ccsc1C(=O)NC(C#N)CC` (stereo not given): 30.9%; `CCS(=O)(=O)N1CCc2ccc(NC(=O)Nc3ccccc3)cc21`: 88.5%; `O=C(Nc1cnccn1)[C@@H]1CCO[C@@H]2CCN(Cc3ccsc3)C[C@@H]21`: 12.4%. Next, `COCC(=O)Nc1cnn(COc2ccc(F)cc2Cl)c1`: 0.348%; `COc1ccccc1N1CCN(C(=O)CCn2ccc(C)n2)CC1`: 16.2%.

As for `CNC(=O)[C@@H]1C[C@@H](NC(=O)c2cn(C)nc2C)CN1Cc1sccc1C`, the INHIBITION is recorded as 25.8%. Next, `Cc1ccc(C(=O)NS(=O)(=O)c2ccccc2Br)c(=O)[nH]1`: 44.1%; `CN1CCCCC1c1ncc2c(n1)CCN(Cc1ccc(Cl)c(F)c1)C2` (stereo not given): 58.1%. For `Cc1ccsc1C(=O)N1CCC(Nc2cccnc2)CC1` the value was -36.6%. Next, `CN(C)CCCC(=O)NC1CC(C)(C)Cc2nc(C(C)(C)C)ncc21` (stereo not given): 22%; `Cc1cccc(C(=O)N2CC(C(=O)NCC3CC3)C3(CCOCC3)C2)n1` (stereo not given): 37.1%.

As for `Cc1c[nH]nc1C1CN(c2cnccn2)CCO1` (stereo not given), the INHIBITION is recorded as 24.05%. For the molecule `CCn1ncc2c1C(COC)CN(Cc1cnn(C)c1)C2` (stereo not given), the INHIBITION amounted to 68.8%.

Consider `Fc1ccc2c(c1)C1(CCNCC1)CC2NC1CC1` (stereo not given), for which the INHIBITION was 95.5%. With `CCN(Cc1ccncc1)C(=O)C(C)n1ccnc1C(C)C` (stereo not given), the INHIBITION came out at 10.3%. On to `CNC(=O)N1CCc2cc(C(=O)NCC3CC3)c(NC(C)C)nc2CC1`, for which the INHIBITION is -114%. As for `CS(=O)(=O)N1CCOCC12CCN(Cc1ccoc1)CC2`, the INHIBITION is recorded as 34.5%. For `CCOC(=O)C1CC2(CCOCC2)N2CCC(=O)N12` (stereo not given), the INHIBITION is given as 20.7%.
